Only some compounds are listed: those with a hit (about 4.1% of all), similar ones and a draw of the others.
CHT inh: human CHT choline transport inhibition; Q9GZV3; CHT-expressing cells, membrane potential dye, choline response; stronger effect = lower value; B-score at 10 µM; hit rate 0.86% among 310,000;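 active means B-score over 3 SD under the library average, and starting fluorescence ratio not unusually high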;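 further: choline stimulus applied at its EC90 after an EC20 pre-addition; B-score computed on integrated fluorescence ratio after choline addition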
MEKK2 mut-MEK5: signal of MEK5 binding to mutant human MEKK2 PB1 domain | AID 1530 | percent response, % at 10 µM | hit rate 0.35% among 290,000 | bead flow cytometry, Alexa488-MEK5 binding to MEKK2 mutant; in the data active means percent response above about 24%, passing the limit was not always enough
Mot1-301 SUMO: SUMOylation pathway inhibition by Mot1-301 growth rescue; growth rescue, % at 18.8 µM; hit rate 1% among 320,000; S. cerevisiae Mot1-301 growth rescue, ATP luminescence, 38.5C; percent above DMSO median, 100 means doubled;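 active means every valid replicate shows activation above 250% relative to neutral control wells; inactive means the rest, any valid replicate at or below 250%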
CHT PAM: allosteric activators of human choline transporter CHT; Q9GZV3; CHT-expressing cells, membrane potential dye, choline EC20; stronger effect = higher value; LV-AA mutant CHT in HEK293 cells; B-score at 10 µM; hit rate 0.49% among 310,000; AID 488977;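 active means initial fluorescence not abnormally high and integrated response B-score, plate-corrected, over 3 SD above library mean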
MEKK3 PB1 HTS: modulators (inhibitors or enhancers) of MEK5 binding to human MEKK3 PB1 domain; Q99759; bead-based flow cytometry, Alexa488-MEK5 binding to MEKK3; actives lie on both sides; 0 = blocked by unlabeled MEK5, 100 = vehicle; binding response (% of control), % at 10 µM; hit rate 1.4% among 290,000; AID 1529;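 active means binding response more than 3 SD above or below the average of its plate-row segment, actives on both sides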;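 further: Alexa488 bead fluorescence after subtracting the streptavidin-only scavenger bead signal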
Target sequence (Q99759 whole entry, looked up, the tested form may be a part): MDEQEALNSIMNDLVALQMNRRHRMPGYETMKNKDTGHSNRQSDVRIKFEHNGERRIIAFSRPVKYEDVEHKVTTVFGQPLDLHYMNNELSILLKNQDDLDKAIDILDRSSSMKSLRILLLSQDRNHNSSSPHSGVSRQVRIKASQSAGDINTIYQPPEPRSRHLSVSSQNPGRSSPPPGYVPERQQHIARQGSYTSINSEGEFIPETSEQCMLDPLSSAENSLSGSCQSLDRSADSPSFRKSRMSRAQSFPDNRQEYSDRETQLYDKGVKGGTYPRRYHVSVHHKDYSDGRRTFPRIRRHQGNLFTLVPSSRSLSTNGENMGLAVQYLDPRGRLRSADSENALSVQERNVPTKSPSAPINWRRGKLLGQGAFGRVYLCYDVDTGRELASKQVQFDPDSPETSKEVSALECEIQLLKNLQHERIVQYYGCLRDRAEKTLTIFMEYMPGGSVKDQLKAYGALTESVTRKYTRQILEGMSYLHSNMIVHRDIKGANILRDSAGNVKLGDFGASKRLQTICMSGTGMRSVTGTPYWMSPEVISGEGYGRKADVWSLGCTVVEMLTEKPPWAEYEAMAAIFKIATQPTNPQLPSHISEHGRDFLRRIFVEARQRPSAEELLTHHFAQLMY
MEKK2wt PB1 HTS: raises or lowers MEK5 binding to wildtype human MEKK2 PB1 domain | binding response (% of control), % at 10 µM | Q9Y2U5 | bead flow cytometry, Alexa488-MEK5 binding to MEKK2 WT; actives lie on both sides | hit rate 1.1% among 290,000; in the data active means binding response below about 67% or above about 130%
Yeast Mot1 SUMO: SUMO pathway inhibitors in yeast Mot1-301 growth | shares compounds with Mot1-301 SUMO | S. cerevisiae Mot1-301 galactose growth, ATP luminescence, 24 h; -100 = growth of slx-deleted rescue strain | growth activity, percent, % at 42 µM | 2,300 tested, under 10 active;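 active means Signal drops as the depositor expects, and the fitted half-maximal dose is no more than ten times the top valid tested dose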;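 further: more negative values mean stronger growth rescue toward the control strain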
CHT inh conf: confirmation of human choline transporter CHT inhibitors. CHT-expressing cells, choline membrane potential dye; LV-to-AA substituted CHT, HEK293 cells. hit rate 70% among 2,400. CHT activity remaining % of control (stronger effect = lower value), % at 10 µM. shares compounds with CHT inh;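 active means choline transporter activity left, mean of duplicates at 10 µM, below buffer-only control mean minus 3 SD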;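 further: depolarization triggered by choline at its EC90 following an EC20 pre-addition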
HEK293 MPD ctr: counter-screen for CHT inhibitors: effect in parental HEK293 cells; shares compounds with CHT inh; membrane potential dye, choline response; active = decrease or increase beyond buffer ±3SD; membrane potential ratio readout (active if shifted either direction beyond buffer ±3SD; no single direction) at 10 µM; hit rate 4% among 2,400; AID 493222;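 further: parental cells lack the transporter so any hit is non-specific; ratio is peak minus trough fluorescence over baseline after EC90 choline challenge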
Large screens that a line does not name were inactive (follow-up assays come after a bar, where shown).

Cc1c(N=Cc2cc(Br)cc(Br)c2O)cccc1C(=O)O	CHT inh -5.7, Mot1-301 SUMO 919 | Yeast Mot1 SUMO inactive | CHT inh conf 57% | HEK293 MPD ctr inactive
CCc1ccc(-n2c(SCC(=O)c3ccc4c(c3)NC(=O)CO4)nc3ccccc3c2=O)cc1	none (no result: Mot1-301 SUMO)
CCOc1ccc(CN(C)C(C)C(=O)NCc2ccccc2)cc1 (configuration not stated)	Mot1-301 SUMO 401 | Yeast Mot1 SUMO inactive
O=S(=O)([O-])CCC[n+]1c(/C=C\Nc2ccccc2)oc2ccc(-c3ccccc3)cc21	none (no result: CHT inh, Mot1-301 SUMO, CHT PAM)
COc1cccc(C2C3=C(CC(C)(C)CC3=O)Nc3n[nH]c(C)c32)c1 (configuration not stated)	none
NC(=O)c1nsc(C(=O)N(Cc2ccc(F)cc2)C(C(=O)NC2CCCC2)c2ccco2)c1N (configuration not stated)	CHT inh -7.9, Mot1-301 SUMO 876 | Yeast Mot1 SUMO inactive | CHT inh conf inactive | HEK293 MPD ctr inactive
CS(=O)(=O)C1=NSC2=NC(=O)/C(=C\c3ccc(OS(=O)(=O)c4ccccc4)cc3)C(=N)N21	CHT inh -6.6, Mot1-301 SUMO 399 | Yeast Mot1 SUMO inactive | CHT inh conf 58% | HEK293 MPD ctr inactive
Cc1sc2ncnc(SCc3ccco3)c2c1C	none
CCOC(=O)n1c(SCC(N)=O)nc2ccccc21	none
COC(=O)N/N=C/c1ccc(-c2ccc(Cl)cc2Cl)o1	Mot1-301 SUMO 455 | Yeast Mot1 SUMO inactive
CCN(CC)C(=O)Cn1cc(S(=O)(=O)CC(=O)NCCc2ccc(OC)c(OC)c2)c2ccccc21	Mot1-301 SUMO 384 | Yeast Mot1 SUMO inactive
Cc1cccc(N2C(=O)CSC2c2cccnc2)c1 (configuration not stated)	Mot1-301 SUMO 686 | Yeast Mot1 SUMO inactive
Oc1c(Br)cc(Br)cc1C=Nc1cccnc1	CHT inh -7.8, Mot1-301 SUMO 481 | Yeast Mot1 SUMO inactive | CHT inh conf 62% | HEK293 MPD ctr inactive
CC(C)Oc1ccc(OCCSc2nc3ccccc3n2CC(=O)O)cc1	none
Clc1ccccc1-c1ccc2ncnc(NCc3cccs3)c2c1	Mot1-301 SUMO 411 (no result: CHT inh, MEKK2 mut-MEK5, CHT PAM, MEKK3 PB1 HTS, MEKK2wt PB1 HTS) | Yeast Mot1 SUMO inactive
Oc1c(Br)cc(Br)cc1C=Nc1ccc2[nH]ncc2c1	CHT inh -5.6, Mot1-301 SUMO 360 | Yeast Mot1 SUMO inactive | CHT inh conf 65% | HEK293 MPD ctr inactive
CCOC(=O)Cn1c(=O)oc2ccc(C)cc21	none
C=CCOc1ccccc1CN1CCCC(CCC(=O)N(C)CCc2ccccn2)C1 (configuration not stated)	Mot1-301 SUMO 682 | Yeast Mot1 SUMO inactive
COc1ccccc1C(=O)OCC(=O)NC(=O)NCc1ccccc1	Mot1-301 SUMO 891 | Yeast Mot1 SUMO inactive
Cc1[nH]n(-c2ccccc2)c(=O)c1N=Nc1ccc2c(c1)OCCO2	none
COc1ccc(N2C(=O)CSC23CCCCC3)cc1	Mot1-301 SUMO active | Yeast Mot1 SUMO inactive
Cc1nc(CCN2C(=O)c3ccccc3C2=O)n[nH]1	none
COC(=O)c1[nH]c2ccccc2c1Sc1ccccc1	none
Cc1ccc(S(=O)(=O)NCc2c(Cl)cccc2Oc2ccccc2)cc1	none
O=C(COc1ccccc1Cl)Nc1nnc(S(=O)(=O)N2CCCC2)s1	none
CC(Sc1nc2c(c(=O)[nH]1)CCCC2)C(=O)Nc1ccccc1C#N (configuration not stated)	none
